These results are taken from PubChem BioAssay (NCI).

Some test systems named below: DU-145 prostate; MALME-3M melanoma; MDA-MB-231 breast; SF-268 CNS; SF-295 CNS; SF-539 CNS; UACC-257 melanoma; M14 melanoma; RXF 393 renal; K-562 leukemia.
Assay in all cases: NCI-60 one-dose screen, 48 h (100 = growth as untreated, 0 = no growth, -100 = all killed)
Settings in all cases: 10 µM unless noted

SMILES strings stand for the structures. Compounds without any hit were thinned out: in the full panel of roughly 83,000, 20% have a hit.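 A percent growth of 40 corresponds to 60% growth inhibition; 0 means no net growth; -100 means all cells died. Active threshold: below 10.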 A number with no mark means an inactive call. Active and inactive are the calls of the source.

As to `Cc1sc2c(c1C)C(c1ccc(Cl)cc1)=N[C@@H](CC(=O)OC(C)(C)C)c1nnc(C)n1-2`, the growth is 57% in the experiment on DU-145 prostate; 57% in the experiment with MALME-3M melanoma; 42.8% in the experiment with MDA-MB-231 breast; 51% in the experiment on SF-268 CNS; 37.6% in the experiment with SF-295 CNS; 37.5% in the experiment with SF-539 CNS. Also, the growth in the experiment with UACC-257 melanoma was 58.1%; with M14 melanoma, 43%.
Turning to `O=c1[nH]c2ccc([N+](=O)[O-])cc2c(=O)o1`, the growth in the experiment with DU-145 prostate was 117%; with MALME-3M melanoma it was 106%; in the experiment with MDA-MB-231 breast, 107%; with RXF 393 renal, 101%; in the experiment on SF-295 CNS, 105%; in the experiment with SF-539 CNS it was 102%. In addition, the growth was 104% in the experiment with UACC-257 melanoma and 108% in the experiment with M14 melanoma.
Turning to `O=C(Nc1ccc(Br)cc1)c1cc(Br)cc(Br)c1O`, the growth is 96.9% in the experiment on K-562 leukemia; -12% (active) in the experiment on MALME-3M melanoma; -22.4% (active) with MDA-MB-231 breast; -9.8% (active) in the experiment with RXF 393 renal; 32.3% with SF-268 CNS; -8.2% (active) with SF-295 CNS. The growth was 8.02% (active) in the experiment with SF-539 CNS, -17.1% (active) in the experiment with UACC-257 melanoma and 1.78% (active) in the experiment on M14 melanoma.
For `CCC(CC)CC1(C)CC2(C)CCOC2OO1` (configuration not stated), the growth in the experiment with DU-145 prostate is 107%; in the experiment on MALME-3M melanoma, 112%; in the experiment on MDA-MB-231 breast, 100%; in the experiment on RXF 393 renal, 111%; in the experiment with SF-268 CNS, 110%; in the experiment with SF-295 CNS, 101%. Besides, the growth is 99.1% with SF-539 CNS, 98% in the experiment on UACC-257 melanoma and 115% in the experiment on M14 melanoma.
Turning to `N#CC1C(C#N)C2CCC1C1C2N1c1ccccc1` (configuration not stated), the growth in the experiment with DU-145 prostate is 118%; in the experiment with MALME-3M melanoma it was 85.7%; in the experiment on MDA-MB-231 breast it was 110%; in the experiment with RXF 393 renal, 103%; in the experiment with SF-268 CNS, 104%; in the experiment with SF-295 CNS, 103%. In addition, the growth in the experiment on SF-539 CNS is 104%; in the experiment with UACC-257 melanoma, 117%; in the experiment on M14 melanoma, 101%.
Consider `COc1cc([N+](=O)[O-])c2nc(C)ccc2c1[N+](=O)[O-]`, for which the growth in the experiment with DU-145 prostate is 84.9%; with MALME-3M melanoma, 88%; in the experiment with MDA-MB-231 breast, 94.4%; with RXF 393 renal it was 88.2%; with SF-268 CNS, 98%; with SF-295 CNS, 132%. In addition, the values for the growth with SF-539 CNS, with UACC-257 melanoma and in the experiment with M14 melanoma were 118%, 101% and 92.5%, respectively.
With `CCCCN(CCCC)P(=O)(Oc1ccccc1)Oc1ccccc1`, the growth in the experiment on K-562 leukemia is 46.2%; in the experiment with MALME-3M melanoma it was 119%; with MDA-MB-231 breast it was 69.3%; in the experiment with RXF 393 renal it was 55.8%; with SF-268 CNS it was 84%; in the experiment on SF-295 CNS it was 64.5%. The values for the growth in the experiment on SF-539 CNS, in the experiment with UACC-257 melanoma and in the experiment with M14 melanoma were 100%, 70.4% and 52.3%, respectively.
Regarding `CC(=O)O[C@@H]1CC[C@]2(C)[C@H]3CC[C@]4(C)C(=O)CC[C@H]4[C@@H]3C[C@@H]3SC(N)=N[C@@]32C1`, the growth with DU-145 prostate was 79.2%; with MALME-3M melanoma it was 55.4%; with MDA-MB-231 breast, 68.2%; in the experiment with RXF 393 renal, 79.7%; in the experiment on SF-268 CNS, 73.9%; in the experiment on SF-295 CNS, 42.7%. Further, the values for the growth with SF-539 CNS, in the experiment on UACC-257 melanoma and in the experiment with M14 melanoma were 51.3%, 67.1% and 41.1%, respectively.
`CCOC(=O)N1CC1`: the growth was 110% in the experiment on DU-145 prostate; 108% with MALME-3M melanoma; 99.2% with MDA-MB-231 breast; 106% with RXF 393 renal; 98.6% in the experiment on SF-268 CNS; 97.8% with SF-295 CNS. Also, the growth is 103% with SF-539 CNS, 101% in the experiment with UACC-257 melanoma and 96.5% in the experiment with M14 melanoma.
Consider `CC[C@H](C)[C@@H]1OC(=O)C(C)(C)[C@H](O)[C@H](Cc2ccccc2)OC(=O)[C@H](C(C)C)OC(=O)[C@@H](NC(=O)c2cccc(NC=O)c2O)[C@@H](C)OC1=O`, for which the growth is 62.7% in the experiment with DU-145 prostate; 77.4% in the experiment with MALME-3M melanoma; 59.1% in the experiment with MDA-MB-231 breast; 87.1% in the experiment on RXF 393 renal; 62.1% in the experiment on SF-268 CNS; 28% in the experiment on SF-295 CNS. Besides, the growth with SF-539 CNS is 52.8%; in the experiment on UACC-257 melanoma it was 32.3%; in the experiment on M14 melanoma it was 62.8%.
For `CNCc1cccnc1`, the growth in the experiment on DU-145 prostate is 111%; in the experiment on MALME-3M melanoma it was 124%; in the experiment with MDA-MB-231 breast it was 126%; in the experiment on RXF 393 renal, 121%; in the experiment on SF-268 CNS it was 104%; in the experiment on SF-295 CNS, 95.5%. Further, the growth in the experiment with SF-539 CNS is 112%; in the experiment with UACC-257 melanoma, 105%; with M14 melanoma, 117%.
On to `CCc1ccccc1[C@@H]1C[C@]2(C)CCO[C@@H]2OO1`, for which the growth in the experiment with DU-145 prostate is 105%; in the experiment on MALME-3M melanoma it was 110%; in the experiment with MDA-MB-231 breast, 103%; in the experiment on RXF 393 renal, 112%; with SF-268 CNS it was 98.3%; in the experiment with SF-295 CNS, 101%. The growth is 111% in the experiment on SF-539 CNS, 96.7% in the experiment with UACC-257 melanoma and 104% in the experiment on M14 melanoma.
With `ClCCN(CCCl)c1ccc(/C=N\N=C\c2ccc(N(CCCl)CCCl)cc2)cc1`, the growth with DU-145 prostate is 42.4%; in the experiment on MALME-3M melanoma, 109%; in the experiment on MDA-MB-231 breast it was 64.9%; in the experiment with SF-268 CNS, 40.7%; in the experiment with SF-295 CNS, 10.7%; with SF-539 CNS, 1.3% (active). Also, the growth with UACC-257 melanoma is 31%; in the experiment on M14 melanoma, 12.9%.
In the case of `O=C1C=C2C(=CCOC2O)O1` (configuration not stated), the growth in the experiment with DU-145 prostate is 9.48% (active); in the experiment with MALME-3M melanoma, -28.5% (active); in the experiment with MDA-MB-231 breast, 66%; with RXF 393 renal, -74.8% (active); with SF-268 CNS it was 3.53% (active); in the experiment on SF-295 CNS, 89%. In addition, the growth is -33.6% (active) with SF-539 CNS, -22.1% (active) in the experiment with UACC-257 melanoma and -18.9% (active) with M14 melanoma.
On to `COP(=S)(N1CC1)N1CC1`, for which the growth is 123% with DU-145 prostate; 105% in the experiment with MALME-3M melanoma; 93% in the experiment with MDA-MB-231 breast; 114% in the experiment on RXF 393 renal; 112% in the experiment with SF-268 CNS; 104% with SF-295 CNS. Besides, the growth in the experiment on SF-539 CNS is 94.3%; in the experiment with UACC-257 melanoma, 147%; in the experiment with M14 melanoma, 99.5%.
